An excerpt weighted towards active compounds, which were near 11% of everything screened.
PNC inhibitor – High Content Assay for Compounds that inhibit the Assembly of the Perinucleolar Compartment; PC3M PTB-GFP, PNC prevalence imaging, 16 h; stronger effect = lower value; activity change (PNC), negative = inhibition, % at 10 µM; 3.1% of 140,000 active; AID 2417, 2010;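 active = readout at or below -70, meaning at least 70% loss of cells showing the perinucleolar compartment, a nuclear body marking cancer cells; inconclusive = readout between -30 and a set limit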;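 also: plate controls were DMSO wells for no effect and camptothecin positive control wells for full effect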
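Read-out is percentage of cells bearing a perinucleolar compartment, from automated 20x imaging of fixed, Hoechst-stained PC3M PTB-GFP cells. Cells were seeded 4 h, then exposed 16 h to compound (23 nl of library stock) in duplicate plates.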
HPGD inh – qHTS Assay for Inhibitors of HPGD (15-Hydroxyprostaglandin Dehydrogenase); Potency, µM, without a hit: top-dose activity change, negative = inhibition, usual class: inhibitors; purified HPGD, NADH fluorescence kinetic, PGE2 substrate; 4.3% of 150,000 active; also: potency is read from the fitted curve at half-maximal effect
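NADH formation kinetics: reaction with 30 uM PGE2 and 1 mM NAD+ (final), 20 nM enzyme, Tris-HCl pH 8 with Tween 20, after 15 min compound preincubation at room temperature. Fluorescence change, last versus first of five reads.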
ALDH1A1 block – qHTS Assay for Inhibitors of Aldehyde Dehydrogenase 1 (ALDH1A1); Purified ALDH1A1, NADH fluorescence, propionaldehyde substrate; 7.3% of 220,000 active; Aldehyde dehydrogenase 1A1 (Homo sapiens), P00352; Potency, µM (highest dose often 75.3 µM), for inactives: at the top dose activity, negative = inhibition, usual class: inhibitors;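 also: potency is read from the fitted curve at half-maximal effect; plate controls were no enzyme wells and a reference inhibitor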
Target sequence (P00352 whole entry, looked up): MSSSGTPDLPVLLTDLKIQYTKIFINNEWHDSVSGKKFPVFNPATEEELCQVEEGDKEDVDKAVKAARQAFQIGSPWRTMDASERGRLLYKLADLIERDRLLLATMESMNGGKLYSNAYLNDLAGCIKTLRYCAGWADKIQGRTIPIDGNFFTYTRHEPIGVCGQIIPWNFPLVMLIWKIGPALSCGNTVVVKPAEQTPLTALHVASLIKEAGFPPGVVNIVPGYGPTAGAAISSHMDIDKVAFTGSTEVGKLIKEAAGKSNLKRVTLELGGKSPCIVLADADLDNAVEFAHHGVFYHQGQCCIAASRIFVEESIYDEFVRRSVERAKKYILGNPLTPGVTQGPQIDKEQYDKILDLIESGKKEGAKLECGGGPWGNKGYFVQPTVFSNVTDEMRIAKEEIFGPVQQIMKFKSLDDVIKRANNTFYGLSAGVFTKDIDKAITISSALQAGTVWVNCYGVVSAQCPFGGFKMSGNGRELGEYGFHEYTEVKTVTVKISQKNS
* = called active by the depositor; ? = inconclusive; / = no result shown; ! = repeats disagree; [ ] = remark or other dose. Unless noted, calls follow the shape of the dose curve; as a rule, active = well fitted inhibition curve with a large enough effect (not every such curve was filed as active); inconclusive = small, poorly fitted or top-dose-only effect, or another doubt; inactive = no such curve, though single readings can be large or run the other way. Unless noted, % is scaled to controls: 0 for no effect and ±100 for the full control effect.

SMILES	PNC inhibitor	HPGD inh	ALDH1A1 block
CC(C)c1ccc(C(O)(C(=O)O)c2ccc(C(C)C)cc2)cc1	/	-0.5%	6.2%[13.5 µM]
O=c1[nH]c(=O)n(C2CCCCC2)c(O)c1C=Nc1ccc(N2CCOCC2)cc1	-97.4*	?	-0.4%
O=C1C2CCCN2C(c2cccnc2)N1c1ccc(Cl)c(Cl)c1 (centres undefined)	72.2	-7.2%	-3.5%
NCCCP(=O)(O)O	/	-2.4%	4.8%
Oc1ccc(Cl)cc1Cc1cc(Cl)ccc1O	-1.4	14.1µM*!	11.9%
Cc1ccccc1C1=NCC(=O)N(CC(=O)NCc2ccco2)c2sc3c(c21)CCCC3	-10.9	39.8µM*	39.8µM*
Nc1ccc2cc(Br)ccc2c1	/	/	17.8µM*
O=C(CN1CCOCC1)c1cccc2ccccc12	27.0	-8.8%	12.6µM*
C=COC(C)=O	/	-7.6%	7.3%
CC(C)(C)NC[C@H](O)c1cc(Cl)c(N)c(Cl)c1	/	-1.7%	2.9%[20.9 µM]
CC(=O)[O][Hg][c]1ccccc1	/	0.251µM*	0.631µM*
ClC(Cl)=C(c1ccc(Cl)cc1)c1ccc(Cl)cc1	/	-1.4%	11.6%
ClC(Cl)(Cl)Cl	/	-3.5%	6.9%
Oc1cc(Cl)ccc1Cl	/	-29.0%	?
Cc1onc(-c2ccccc2)c1C(=O)N[C@@H]1C(=O)N2[C@@H]1SC(C)(C)[C@@H]2C(=O)O	29.5	0.3%	?
S=C1NCCN1	-84.5*	-11.4%	6.2%
O=C(O)COc1cc(Cl)c(Cl)cc1Cl	/	-12.2%	13.4%
ClCBr	/	-8.1%	-0.9%
Cc1ccccc1NC1=NCC(C)S1 (centres undefined)	0.7	?	2.1%
O=C(Nc1ccc(Cl)cc1C(=O)c1ccccc1)c1ccco1	76.0	-9.6%	-10.3%
CCn1c(O)c(C(=O)CC2NCCc3ccccc32)c(=O)n(CC)c1=S (centres undefined)	3.0	-13.5%	1.26µM*
c1ccc(N2CCCC3(CCNCC3)C2)nc1	/	-29.3%	?
CN1CCN(c2cc([N+](=O)[O-])ccc2Cl)CC1	/	/	6.3%
Cc1c(C(=O)N2CCC3(CC2)OCCO3)oc2ccc(S(=O)(=O)N3CCOCC3)cc12	46.2	-9.1%	?
COc1ccc2c(c1)CC[C@@H]1[C@@H]2CC[C@]2(C)[C@@H](NCCCCCCN3C(=O)C=CC3=O)CC[C@@H]12	/	/	7.8%
SMILES	PNC inhibitor	HPGD inh	ALDH1A1 block
CC[C@H]1C(=O)OC[C@H]1Cc1cncn1C	/	-0.6%	14.5%[13.5 µM]
CC(=O)OC1CC(OC(C)=O)[C@]2(C)C(CC(OC(C)=O)[C@]3(C)C2CC[C@@]2(C)C(c4ccoc4)C(=O)C4O[C@]432)C1(C)C (some centres undefined)	/	-2.7%	6.0%
Fc1ccc2c(c1)nnn2C1CCN(Cc2nnnn2C2CCCCC2)CC1	?	-11.6%	12.6µM*
N#Cc1cccc(NC(=O)N2CC[C@@]3(CCCN(C(=O)Oc4ccccc4)C3)C2)c1	/	-4.6%	-16.1%
[O]=[Cr](=[O])([OH])[O][Cr](=[O])(=[O])[OH]	/	-8.1%	-9.5%
O=[N+]([O-])c1c(Cl)c(Cl)c(Cl)c(Cl)c1Cl	/	-6.6%	2.1%
Cc1cc(Cc2cc(C)c(N)cc2N)c(N)cc1N	/	-18.6%	?
CC1CCCN(CC(=O)c2ccc(Cl)c(Cl)c2)C1 (centres undefined)	/	/	2µM*
CCNCC	/	-3.2%	4.3%
COc1ccccc1CCNCc1cc2c(cc1[N+](=O)[O-])OCO2	40.6	-3.8%	?
CCC(C)=O	/	-13.0%	?
Oc1cc(Cl)ccc1Oc1ccc(Cl)cc1Cl	/	7.94µM*	1.4%
Cc1nc(N)sc1CCN	/	0.5%	5.4%
CN1CC[C@@]2(C)c3cc(O)ccc3N(C)C12 (some centres undefined)	/	-13.1%	?
C[C@@]12Cc3cnc(-c4ccccc4)nc3C[C@@H]1CC[C@@H]1[C@H]3CC[C@@](C)(O)[C@]3(C)CC[C@@H]12	/	-9.3%	?
Oc1c(Br)cc(Br)cc1Oc1ccc(Br)cc1Br	-1.9	7.08µM*	-0.5%
CN1CCCC2(CCN(C(=O)c3csnn3)CC2)C1	/	-6.5%	?
CN(C)c1ccc(N(C)C)cc1	/	-26.6%	?
COc1cc(C(C#N)N2CCOCC2)ccc1O (centres undefined)	-5.1	/	14.1µM*
CN[C@@H](C)[C@H]1CC[C@@H](N)[C@@H](O[C@@H]2[C@@H](O)[C@@H](O[C@H]3OC[C@@](C)(O)[C@@H](NC)[C@@H]3O)[C@H](N)C[C@@H]2N)O1 (tested in a mixture with another compound)	/	-1.7%	11.4%[20.9 µM]
C[C@H]1C2C=C[C@H]1[C@@H](C(=O)O)[C@@H]2c1c2ccc(=O)c(O)c-2oc2c(O)c(O)ccc12	/	3.55µM*	-4.1%[13.5 µM]
Clc1ccc(CO[C@@H](Cn2ccnc2)c2ccc(Cl)cc2Cl)cc1	/	-2.4%	3.3%[20.9 µM]
O=C1CCCC2[C@@H]3CCCN4CCC[C@@H](CN12)C34 (some centres undefined)	/	-4.5%	4.9%
c1cncc([C@@H]2CCCCN2)c1	/	3.1%	10.4%
Fc1ccc(C2=CCN(C(c3ccc(Cl)cc3)c3nnnn3Cc3ccccc3)CC2)cc1 (centres undefined)	-17.3	-11.4%	?
SMILES	PNC inhibitor	HPGD inh	ALDH1A1 block
CCOc1cc(CNCCc2c[nH]c3ccccc23)cc(Cl)c1OCC	-24.1	-4.4%	-2.4%
Brc1ccc(Oc2ccc(Br)cc2Br)c(Br)c1	/	-4.3%	?
CN1[C@@H]2CC[C@H]1CC(OC(c1ccc(F)cc1)c1ccc(F)cc1)C2 (some centres undefined)	/	-9.2%	10.6%
Cc1nc2ccc(Cl)cn2c1P(=S)(N1CCOCC1)N1CCOCC1	62.6	-4.1%	10.4%
O=CC1=C(N2CCOCC2)/C(=C\c2ccccc2)CC1	/	/	3.55µM*
O=[N+]([O-])c1ccc(N2CCNCC2)cc1N1CCCCCC1	/	/	4.47µM*
O=C(CC[N+](=O)[O-])OCC1OC(O)C(OC(=O)CC[N+](=O)[O-])[C@@H](OC(=O)CC[N+](=O)[O-])C1OC(=O)CC[N+](=O)[O-] (some centres undefined)	/	-9.9%	0.7%
CCN1CCN(C(=O)COc2ccc(S(=O)(=O)N(C)Cc3ccccc3)cc2)CC1	-4.2	-25.5%	?
CC1=C(O)C(=O)C=C2C1=CC=C1[C@]2(C)CC[C@@]2(C)C3C[C@](C)(C(=O)O)CC[C@@]3(C)CC[C@@]12C (some centres undefined)	/	2µM*	-5.8%
C=C1[C@@H](O)C2C=CC[C@H](C)C(=O)[C@@](C)(O)C=C[C@@H](OC(C)=O)[C@@]23C(=O)N[C@H](Cc2ccccc2)[C@@H]3[C@@H]1C (some centres undefined)	/	-15.9%	-5.2%
CC(C)=CCSc1nnc([C@@H](N)Cc2c[nH]c3ccccc23)o1	12.9	-7.3%	?
Cc1ccc(N/N=C/c2c(O)n(-c3ccccc3)c(=O)[nH]c2=O)cc1	/	/	11.2µM*
CCC(=O)OC1CCC2C3CCC4=CC(=O)CC[C@@]4(C)C3CC[C@]12C (some centres undefined)	/	-10.4%	-10.6%
CCCCCCn1c(O)c(C=NCCCn2ccnc2)c(=O)[nH]c1=O	-3.3	-2.3%	-4.1%
CC(=O)OC1CC[C@@]2(C)C3CC(=O)[C@]4(C)C(C(C)=O)=CCC4C3CC[C@H]2C1 (some centres undefined)	/	-7.3%	19.8%
O=c1c2ccccc2nc(-c2ccco2)n1-c1ccccn1	8.1	-1.8%	-6.1%
Cn1ccnc1P(=S)(c1nccn1C)N1CCOCC1	10.5	25.1µM*	28.2µM*
c1ccc2c(c1)sc1ccccc12	/	-11.9%	-9.3%
CCCn1nc2ccccc2c1P(=O)(N1CCOCC1)N1CCOCC1	-90.1*	-1.5%	3.8%

High-throughput results deposited in PubChem BioAssay by National Center for Advancing Translational Sciences (NCATS).
